The text below walks through data of PubChem BioAssay (Tox21).

Test [1] can be described thus: Nuclear factor erythroid 2-related factor 2/antioxidant responsive element (Nrf2/ARE) small molecule agonists: qHTS cell viability counter screen in human keratinocytes (AID 1919968; active means well fitted curve in the direction sought with a large enough effect in the repeat runs; an effect the other way counts as inactive or inconclusive; further: nearly all actives have a fitted effect of over 55% in size). The essentials: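 HaCaT ARE reporter line, 1,500 cells/well; 5 h settle, 37 C/5% CO2; cpd in DMSO pinned; 23 h exposure; CellTiter-Fluor, 1 h; fluorescence.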
For orientation: qHTS replaces the single test concentration by a dilution series.

The nature of test [2]: Nuclear factor erythroid 2-related factor 2/antioxidant responsive element (Nrf2/ARE) small molecule agonists: luciferase reporter gene qHTS assay in human keratinocytes (AID 1919969). Further: nearly all actives have a fitted effect of over 35% in size. Further: potency means the concentration at half of the fitted maximal effect. Background: A reporter such as luciferase makes a cellular process visible.
The target of test [3] is Gonadotropin-releasing hormone receptor (Homo sapiens) (UniProt P30968). As to the kind of experiment: Human gonadotropin-releasing hormone receptor (GnRHR) small molecule agonists, calcium flux assay in GnRHR-HEK293 cells (AID 1920063). Further: nearly all actives have a fitted effect of over 35% in size. An outline of the steps:
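GnRHR-HEK293, 1500 cells/well, 18 h 37 C/5% CO2; Ca dye 1 h 37 C; cpd pinned (DMSO), agonist mode; kinetic FL 480/540, 3 min, 1 s reads; 15 conc, n=3.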
For orientation: A change in cytosolic calcium serves as a functional read-out for many receptors and channels.

The target of test [4] is KiSS-1 receptor (Homo sapiens) (UniProt Q969F8). As to the kind of experiment: Human kisspeptin (KISS1R) small molecule agonists, calcium flux assay in KISS1R-HEK293 cells (AID 1920064; active means well fitted curve in the direction sought with a large enough effect in the repeat runs; an effect the other way counts as inactive or inconclusive). An outline of the steps:
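Stable human KISS1R HEK293 line; 18 h plating, 37 C/5% CO2; calcium dye 1 h 37 C; compound pin transfer; kinetic fluorescence Ex/Em 480/540, 3 min.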

Test [5] can be described thus: G protein-coupled receptor (GPCR) small molecule agonists, calcium flux assay: HEK293 wild type cell line counter screen (AID 1920065). An outline of the steps:
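Kinetic fluorescence at Ex/Em 480/540, recorded every second over 3 min, served as the read-out after compound addition. Each compound was tested at 15 concentrations in triplicate on cells pre-loaded with calcium dye for 1 h.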

Test [6] in a line: p53 small molecule agonists, cell-based qHTS assay with human liver microsomes (AID 1963577). An outline of the steps: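 Fluorescence of the beta-lactamase reporter in p53RE-bla cells, detected with LiveBLAzer substrate (2 h, room temperature, dark), served as the read-out after 16 h compound exposure at 37 C with human liver microsomes and NADPH, each 0.5 mg/mL final.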
Test [7] in a line: p53 small molecule agonists, cell-based qHTS assay with rat liver microsomes (AID 1963578). The essentials: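 Cells carrying a p53 response element–beta-lactamase reporter were plated and rested 5 h, then dosed with compound in DMSO plus rat liver microsomes and NADPH, each at 0.5 mg/mL final. After 16 h at 37 C, LiveBLAzer substrate was added for 2 h.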
Test [8] can be described thus: p53 small molecule agonists, cell-based qHTS assay with human liver microsomes: qHTS cell viability counter screen (AID 1963579). Further: nearly all actives have a fitted effect of over 45% in size. The essentials:
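Cytotoxicity counter screen: p53RE-bla, 4,000 cells/well; 5 h settle, 37 C/5% CO2; cpd + HLM 0.5 mg/mL + NADPH 0.5 mg/mL (final); 16 h, 37 C; CellTiter-Glo, 30 min RT, luminescence.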

Test [9] in a line: p53 small molecule agonists, cell-based qHTS assay with rat liver microsomes: qHTS cell viability counter screen (AID 1963580). Further: nearly all actives have a fitted effect of over 45% in size. An outline of the steps:
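p53RE-bla HCT-116 cells (4,000/well) rested 5 h at 37 C, then given Tox21 compounds in DMSO with rat liver microsomes (0.5 mg/mL final) plus NADPH (0.5 mg/mL final) for 16 h at 37 C. Viability read by CellTiter-Glo luminescence after 30 min at room temperature.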

A short description of test [10]: p53 small molecule agonists, cell-based qHTS assay: qHTS cell viability counter screen (AID 1963581). Further: nearly all actives have a fitted effect of over 45% in size. The essentials: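 HCT-116 p53RE-bla cells, 4,000/well, plated 5 h before compound pin transfer; 16 h at 37 C; bla substrate 2 h RT; then CellTiter-Glo, 30 min RT, luminescence.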
A short description of test [11]: p53 small molecule agonists, cell-based qHTS assay (AID 1963582; active means well fitted activation curve with a large enough effect in the signal ratio in the repeat runs, not every such curve was filed as active; the % refers to the signal ratio). The essentials:
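Reporter line: p53RE-bla. Pre-incubation 5 h, 37 C, 5% CO2; compound (DMSO, pin tool) 16 h, 37 C; B/G FRET substrate 2 h RT; fluorescence intensity read.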

Test [12] addresses 5-hydroxytryptamine receptor 2A (Homo sapiens) (UniProt P28223). The experiment in a line: 5-hydroxytryptamine receptor 2A (HTR2A) small molecule antagonists, cell-based qHTS assay (AID 1963586). Further: nearly all actives have a fitted effect of over 45% in size. The essentials: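 Antagonist-mode intracellular calcium assay: DOI (4 nM) added after 5 min compound pre-incubation at room temperature to dye-loaded HTR2A-CHO cells. Fluorescence followed for 3 min, sampled every second.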

For test [13] the target is unchanged. As to the kind of experiment: 5-hydroxytryptamine receptor 2A (HTR2A) small molecule agonists, cell-based qHTS assay (AID 1963587). Further: nearly all actives have a fitted effect of over 30% in size. Further: potency means the concentration at half of the fitted maximal effect. The essentials:
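HTR2A-CHO cells, plated 18 h at 37 C/5% CO2, dye-loaded 1 h at 37 C; compounds in DMSO added by pin tool (agonist mode). Intracellular calcium flux read as kinetic fluorescence on FDSS over 2 min at 1 s intervals.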

Test [14] deals with Muscarinic acetylcholine receptor M1 (Homo sapiens) (UniProt P11229). As to the kind of experiment: Cholinergic receptor muscarinic 1 (CHRM1) small molecule antagonists, cell-based qHTS assay (AID 1963588). Further: nearly all actives have a fitted effect of over 40% in size. An outline of the steps: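 CHRM1-CHO calcium-flux assay, antagonist mode. Cells were seeded 18 h, dye-loaded 1 h at 37 C and given compound for 5 min at RT, then acetylcholine was added at 50nM. FDSS fluorescence was read 3 min; 15 concentrations, three runs.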
Sequence of Muscarinic acetylcholine receptor M1 (Homo sapiens) (P11229 whole entry, looked up): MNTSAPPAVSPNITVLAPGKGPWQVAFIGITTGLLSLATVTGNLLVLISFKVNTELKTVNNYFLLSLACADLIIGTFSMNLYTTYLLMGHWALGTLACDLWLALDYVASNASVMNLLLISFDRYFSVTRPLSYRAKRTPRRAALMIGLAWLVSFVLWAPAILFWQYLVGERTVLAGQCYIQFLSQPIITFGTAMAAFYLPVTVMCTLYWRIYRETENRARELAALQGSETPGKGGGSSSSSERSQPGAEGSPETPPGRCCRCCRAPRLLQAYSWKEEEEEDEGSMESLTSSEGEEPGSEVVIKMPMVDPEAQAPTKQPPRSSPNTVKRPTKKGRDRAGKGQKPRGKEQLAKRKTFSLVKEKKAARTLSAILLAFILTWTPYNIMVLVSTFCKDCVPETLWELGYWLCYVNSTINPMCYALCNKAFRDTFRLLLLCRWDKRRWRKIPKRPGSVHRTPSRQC

The target is the same in test [15]. As to the kind of experiment: Cholinergic receptor muscarinic 1 (CHRM1) small molecule agonists, cell-based qHTS assay (AID 1963589). Further: nearly all actives have a fitted effect of over 35% in size. The essentials: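 Human M1 in stable CHO line; 18 h plating, 1 h dye load 37 C; cpd added (agonist mode); Ca2+ fluorescence kinetic read, 1 s intervals; 15 conc, 3 runs.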
A short description of test [16]: cAMP Responsive Elements (CRE) small molecule agonists, cell-based qHTS assay (AID 1963590). An outline of the steps: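 HEK 293T CRE-bla, 2,000 cells/well, 18 h preincubation 37 C/5% CO2; cpds (DMSO) pinned, 3 h; LiveBLAzer B/G FRET substrate, 2 h RT.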
The nature of test [17]: cAMP Responsive Elements (CRE) small molecule antagonists, cell-based qHTS assay (AID 1963591; active means well fitted inhibition curve with a large enough effect in the signal ratio in the repeat runs, not every such curve was filed as active; the % refers to the signal ratio). An outline of the steps:
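Beta-lactamase reporter read by FRET substrate (LiveBLAzer B/G) after 2 h at room temperature. CRE-bla HEK293T cells had received compound plus 0.25 uM (final) NKH477 for 3 h at 37 °C.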

Test [18] has as its target D(2) dopamine receptor (Homo sapiens) (UniProt P14416). The experiment in a line: Dopamine D2 receptor (DRD2) small molecule agonists, cell-based qHTS assay (AID 1963594). Further: nearly all actives have a fitted effect of over 35% in size. An outline of the steps: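 HEK293 cells stably expressing DRD2 were cultured 24 h at 37 C, then given Ro20-1724 (0.1 mM final) and compounds for 10 min at room temperature. NKH477 (200nM) was then added for 30 min. cAMP was read by HTRF.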

For test [19] the target is unchanged. The experiment in a line: Dopamine D2 receptor (DRD2) small molecule antagonists, cell-based qHTS assay (AID 1963595; active means well fitted inhibition curve with a large enough effect in the signal ratio in the repeat runs, with a control signal flat; the % refers to the signal ratio). An outline of the steps: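 Human DRD2 antagonist qHTS measuring cAMP by HTRF. The cells are exposed to compound for 10 min, then to NKH477 (200 nM) and quinpirole (12 nM) for 30 min at RT, with Ro20-1724 (0.1 mM) present throughout.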
Test [20] has as its target Beta-2 adrenergic receptor (Homo sapiens) (UniProt P07550). As to the kind of experiment: Adrenergic beta2 receptor (ADRB2) small molecule antagonists, cell-based qHTS assay (AID 1963592). Further: series mostly up to about 92 µM; nearly all actives have a fitted effect of over 50% in size. An outline of the steps:
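Cells (CHO, stable ADRB2 overexpression) incubated 18-20hr at 37C; compounds added from DMSO; agonist mix (1nM isoproterenol, 100uM IBMX, 25uM Ro-20-1724) added; 0.5hr RT; d2-cAMP and anti-cAMP-cryptate added; 1hr RT; 665/615 nm read.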

Where “and” joins values, the source holds several entries; their conditions need not be identical. Equal entries are not always repeated. Records with an inconclusive call do not appear. The source holds several records for some structures; these can differ, active in one and inactive in another. Calls of active or inactive are those of the source. Unless noted, the call rests on the fitted dose curve.

Sequence of D(2) dopamine receptor (Homo sapiens) (P14416 whole entry, looked up): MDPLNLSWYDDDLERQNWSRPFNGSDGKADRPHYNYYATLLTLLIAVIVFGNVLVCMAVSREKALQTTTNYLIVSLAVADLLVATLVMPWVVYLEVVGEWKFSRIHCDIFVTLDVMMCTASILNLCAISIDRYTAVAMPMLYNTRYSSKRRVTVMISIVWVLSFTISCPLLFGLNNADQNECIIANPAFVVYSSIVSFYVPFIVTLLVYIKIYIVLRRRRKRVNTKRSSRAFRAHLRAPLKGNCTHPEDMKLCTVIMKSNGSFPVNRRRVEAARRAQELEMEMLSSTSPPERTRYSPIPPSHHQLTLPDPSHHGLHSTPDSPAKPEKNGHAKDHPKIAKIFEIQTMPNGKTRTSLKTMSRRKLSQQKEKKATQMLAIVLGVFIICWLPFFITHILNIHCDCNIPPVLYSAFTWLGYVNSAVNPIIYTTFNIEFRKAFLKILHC
Sequence of Beta-2 adrenergic receptor (Homo sapiens) (P07550 whole entry, looked up): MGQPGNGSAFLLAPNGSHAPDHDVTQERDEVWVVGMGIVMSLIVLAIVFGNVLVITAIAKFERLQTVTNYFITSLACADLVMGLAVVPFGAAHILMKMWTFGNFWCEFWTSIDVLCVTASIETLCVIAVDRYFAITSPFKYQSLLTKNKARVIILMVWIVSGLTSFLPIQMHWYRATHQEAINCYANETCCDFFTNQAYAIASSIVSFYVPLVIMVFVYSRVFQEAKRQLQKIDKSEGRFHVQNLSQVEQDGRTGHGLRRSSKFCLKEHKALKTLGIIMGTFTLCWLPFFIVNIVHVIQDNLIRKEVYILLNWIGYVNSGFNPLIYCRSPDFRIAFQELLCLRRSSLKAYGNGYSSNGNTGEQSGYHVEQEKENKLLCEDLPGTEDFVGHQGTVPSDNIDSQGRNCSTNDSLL
Sequence of 5-hydroxytryptamine receptor 2A (Homo sapiens) (P28223 whole entry, looked up): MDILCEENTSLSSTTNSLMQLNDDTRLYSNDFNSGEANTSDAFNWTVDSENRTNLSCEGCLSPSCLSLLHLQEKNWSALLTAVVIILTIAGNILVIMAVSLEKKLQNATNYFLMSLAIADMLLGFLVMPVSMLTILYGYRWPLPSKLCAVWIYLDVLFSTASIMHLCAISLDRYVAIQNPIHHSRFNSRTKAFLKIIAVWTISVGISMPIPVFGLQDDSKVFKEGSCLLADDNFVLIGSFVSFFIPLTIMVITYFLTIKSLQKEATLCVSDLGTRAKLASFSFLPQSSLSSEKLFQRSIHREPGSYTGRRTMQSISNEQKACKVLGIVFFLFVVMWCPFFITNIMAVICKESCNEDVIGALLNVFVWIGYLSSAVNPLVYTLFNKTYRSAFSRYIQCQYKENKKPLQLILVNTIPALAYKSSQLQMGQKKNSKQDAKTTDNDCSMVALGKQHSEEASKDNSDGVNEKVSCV
Sequence of Gonadotropin-releasing hormone receptor (Homo sapiens) (P30968 whole entry, looked up): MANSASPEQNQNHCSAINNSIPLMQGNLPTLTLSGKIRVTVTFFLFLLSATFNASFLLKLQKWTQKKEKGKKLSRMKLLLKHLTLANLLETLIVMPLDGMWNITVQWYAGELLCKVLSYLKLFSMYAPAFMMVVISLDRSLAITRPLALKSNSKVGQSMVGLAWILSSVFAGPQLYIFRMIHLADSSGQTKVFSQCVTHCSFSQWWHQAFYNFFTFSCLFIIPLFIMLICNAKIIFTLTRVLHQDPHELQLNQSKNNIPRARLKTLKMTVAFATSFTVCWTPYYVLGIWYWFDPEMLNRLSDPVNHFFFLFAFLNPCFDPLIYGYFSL
Sequence of KiSS-1 receptor (Homo sapiens) (Q969F8 whole entry, looked up): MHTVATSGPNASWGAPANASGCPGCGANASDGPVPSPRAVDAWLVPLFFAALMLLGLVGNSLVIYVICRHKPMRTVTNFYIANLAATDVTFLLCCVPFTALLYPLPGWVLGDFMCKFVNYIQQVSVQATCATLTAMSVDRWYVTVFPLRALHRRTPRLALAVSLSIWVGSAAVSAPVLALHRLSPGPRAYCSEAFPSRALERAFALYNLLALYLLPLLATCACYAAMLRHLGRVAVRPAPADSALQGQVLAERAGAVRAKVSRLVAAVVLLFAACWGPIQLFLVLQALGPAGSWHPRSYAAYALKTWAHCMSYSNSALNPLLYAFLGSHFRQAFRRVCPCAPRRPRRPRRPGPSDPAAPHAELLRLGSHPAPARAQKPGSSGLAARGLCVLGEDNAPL

With `O=Cc1ccccc1O`, the Potency result in test [1], in test [2], in [3], in test [4], in test [5] and in test [6] was “inactive” in each case. The Potency result in [7], in test [8], in test [9], in test [10], in test [11] and in test [12] was “inactive” in each case. The Potency entry in test [13], in test [14], in test [15], in test [16], in [17] and in test [18] was “inactive” throughout. Also, in test [19], the Potency entry was “inactive”.

Take `O=S1(=O)CC=CC1`: the Potency result in test [1], in [2], in [3], in test [4], in test [5] and in test [6] was “inactive” throughout. Besides, the Potency result in [7], in test [8], in test [9], in test [10], in test [11] and in [12] was “inactive” throughout. For the same compound, the Potency result in [14], in test [15], in test [16], in [17], in test [18] and in test [19] was “inactive” each time. The Potency in test [13] was 37.6 µM (active) and inactive.

Take `c1ccncc1`: the Potency entry in test [1], in test [2], in test [3], in test [4], in test [5] and in test [6] was “inactive” in each case. Besides, the Potency entry in test [7], in test [8], in test [9], in test [10], in test [11] and in test [12] was “inactive” throughout. Further, the Potency entry in test [13], in test [14], in test [15], in test [17], in test [20] and in test [18] was “inactive” throughout. Further, the Potency entry in test [19] was “inactive”.

Consider `CCOC(=O)C1OC1c1ccccc1` (stereo not drawn), for which the Potency result in [1], in test [2], in [3], in test [4], in test [5] and in [6] was “inactive” throughout. Also, the Potency entry in [7], in test [8], in test [9], in test [10], in [11] and in test [12] was “inactive” each time. Moreover, the Potency result in test [13], in test [14], in [15], in [16], in test [20] and in test [18] was “inactive” in each case. The Potency entry in [19] was “inactive”.

As for `CC1CCC2CC1C2(C)C` (stereo not drawn), the Potency entry in test [1], in test [2], in test [3], in [4], in [5] and in test [6] was “inactive” in each case. The Potency result in [7], in test [8], in [9], in test [10], in test [11] and in [12] was “inactive” each time. The Potency result in test [13], in test [14], in test [15], in test [16], in [17] and in test [20] was “inactive” each time. The Potency entry in [18] and in test [19] was “inactive” each time.

Consider `Nc1cc(Cl)c(N)c(Cl)c1`, for which the Potency entry in test [1], in [3], in test [4], in test [5], in test [6] and in test [7] was “inactive” each time. Also, the Potency entry in test [8], in [9], in test [10], in [11], in test [12] and in test [13] was “inactive” in each case. The Potency result in [14], in test [15], in test [16], in test [17], in test [18] and in test [19] was “inactive” in each case. For the same compound, in test [2], the Potency was 68 µM (active) and inactive.

Regarding `CC/C=C(\C(=O)N[C@@H]1C(=O)N2C(C(=O)OCOC(=O)C(C)(C)C)=C(COC(N)=O)CS[C@H]12)c1csc(N)n1`, the Potency result in [1], in test [3], in test [4], in [5], in test [6] and in test [7] was “inactive” each time. Further, the Potency entry in test [8], in [9], in [10], in test [11], in test [12] and in test [13] was “inactive” throughout. Moreover, the Potency entry in [14], in test [15], in test [16], in test [17] and in test [18] was “inactive” in each case. Besides, in test [2], the Potency result was “inactive and 29.8 µM (active)”.

For `CCCOC(=O)c1ccccc1`, the Potency result in [1], in [2], in [3], in [4], in test [5] and in [6] was “inactive” in each case. Moreover, the Potency result in test [7], in test [8], in [9], in test [10], in [11] and in test [12] was “inactive” in each case. In addition, the Potency result in test [13], in [14], in [15], in test [16], in [17] and in test [20] was “inactive” in each case. The Potency result in [18] and in [19] was “inactive” each time.
